Data reported in PubChem BioAssay AID2278 (National Center for Advancing Translational Sciences (NCATS), 2010).
Results filed as inconclusive are left out. The source made the active and inactive calls. Calls come from the whole dose curve; as a rule, active = well fitted curve in the direction sought with a large enough effect; inconclusive = small, poorly fitted or top-dose-only effect, or another doubt; inactive = no such curve, though single readings can be large or run the other way.

These compounds were tested against Group 10 secretory phospholipase A2 (Mus musculus) (UniProt Q9QXX3) (assay: Secondary Assay for Inhibitors of Ubiquitin-specific Protease USP2a: PLA2 Counterscreen). Details: purified murine PLA2, NBD C6-HPC fluorescence; series mostly up to 57.5 µM; activity change, negative = inhibition: at the top concentration.
Chain of Group 10 secretory phospholipase A2 (Mus musculus) (Q9QXX3 whole entry, looked up): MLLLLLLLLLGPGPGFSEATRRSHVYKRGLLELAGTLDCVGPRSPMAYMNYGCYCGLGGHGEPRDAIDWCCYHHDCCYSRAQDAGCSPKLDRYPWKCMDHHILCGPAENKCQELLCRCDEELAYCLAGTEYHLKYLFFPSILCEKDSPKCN
Excerpt: NIH Molecular Libraries Screening Centers Network [MLSCN] NIH Chemical Genomics Center [NCGC] MLSCN Grant: XO1-MH079852-01 PI Name: Nicholson, Ben. Progenra Inc, Malvern, PA NCGC Assay Overview: Homeostasis of cellular proteins is maintained through a combination of synthesis and degradation. The pathway that accounts for the majority of protein degradation is the ubiquitin-proteasomal pathway. Ubiquitin (Ub) is highly conserved in all cells and the generation of a multi-Ub chain typically targets proteins for degradation by the proteasome. However, ubiquitination is highly reversible and dynamic. Deubiquitination, the reverse process, is catalyzed through the action of enzymes referred to as isopeptidases or deubiquitinating enzymes (DUBs). This group of enzymes is collectively responsible for maintaining adequate pools of free ubiquitin and regulating the ubiquitination status of cellular proteins. The class of DUBs referred to as the ubiquitin-specific proteases (USP) family functions endoproteolytically to cleave Ub chains from a wide range of protein substrates. USP2a deubiquitinates fatty acid synthase (FASN) which has recently been identified as an emerging oncology target. To identify inhibitors of USP2a a cell-free assay was employed. This is assay is a counterscreen used for the for the USP2a-PLA2 coupled assay. In this assay the murine PLA2 reporter enzyme is screened alone using NBD C6-HPC (Invitrogen) as a fluorogenic substrate.
NCGC Assay Protocol Summary: The assay buffer, prepared fresh at the day of the assay, contains 20mM Tris-HCl pH 8.0, 2mM CaCl2, 2mM beta-mercaptoethanol, 0.1% DMSO. 3ul of 10nM (5nM final) free PLA2, which is stored on ice, is dispensed into a medium-binding black solid Kalypsys 1,536 well plate using the Aurora BioRaptr. The assay plate is then pinned with 23nL compound with the Kalypsys pintool. The controls were pinned as follows: row 31 2M NEM and row 32 DMSO. Subsequently, 3uL 40uM (20uM final) NBD C6-HPC (stored on ice and protected from light) were dispensed into the plate using the BioRaptr dispenser. Plates were read immediately on an Envision (Perkin Elmer) plate reader using wavelengths of Ex 460nm /Em 535nm. Then, the assay plates were incubated for 2.5 hours and read again on the Envision using the same settings. Data were normalized to the to AC100 inhibition (NEM). Concentration-response curves were fitted to the normalized data and the concentration-response curves were then classified based on curve quality (r2), response magnitude and degree of measured activity. The time zero reading was used to flag fluorescence artifacts. Keywords: ubiquitination, deubiquitination, proteases, profluorescent, MLSMR, MLSCN, NIH Roadmap, qHTS, NCGC

Compound	activity change, negative = inhibition	Potency
CCC(C)NC(=O)CSc1nc2cc3c(cc2c(=O)n1Cc1ccc(C(=O)NCCc2ccc(OC)c(OC)c2)cc1)OCO3 (stereo not given)	1.89% (inactive)	
COC(=O)c1c(NC(=O)CS(=O)(=O)c2ccc(C)cc2)sc2c1CCCCC2	8.66% (inactive)	
CCc1cccc(NC(=O)CSc2ncccc2C(=O)Oc2ccccc2Cl)c1	-4.88% (inactive)	
Cc1nnc(SCC(=O)NCc2ccccc2F)c2nn(-c3ccc(Cl)cc3)c(C)c12	6.11% (inactive)	
COc1cc(C2C(C(=O)Nc3ccccc3C)=C(C)Nc3nc(SCc4cc(C)ccc4C)nn32)ccc1O (stereo not given)	15.6% (inactive)	
COc1ccc2c(c1)c1c(c(=O)n(-c3ccc(OC)c(OC)c3)c(=O)n1Cc1ccccc1C)n2C	-27.4% (inactive)	
Cc1ccc(-n2nc3c(=O)n(CCCC(=O)NCCc4ccccc4Cl)nc(C)c3c2C)cc1	-24% (inactive)	
Cc1cc(C)c2nc(N(Cc3cccnc3)C(=O)CCS(=O)(=O)c3ccccc3)sc2c1	6.88% (inactive)	
CCCc1cc(=O)oc2c3c(ccc12)OCN(Cc1ccc(OC)cc1)C3	-28.7% (inactive)	
CCOC(=O)C1CCCN(c2c(C(=O)c3ccc(C)cc3)cnc3ccc(OCC)cc23)C1 (stereo not given)	-35.2% (inactive)	
COc1ccc(C2=CC(c3cccc(C)c3)n3nnnc3N2)cc1 (stereo not given)	-30.1% (inactive)	
Cc1nn(C(=O)c2cccc([N+](=O)[O-])c2C)c(C)c1S(=O)(=O)N1CCCCCC1	-15.4% (inactive)	
CCOc1ccc(C2=C(C(C)=O)Sc3nnc(C)n3N2C(C)=O)cc1	9.3% (inactive)	
O=C(CSc1nc(=O)n(Cc2ccccn2)c2c1CCC2)Nc1ccccc1	13% (inactive)	
O=c1c(O)c(-c2cc(O)c(O)c(O)c2)oc2cc(O)cc(O)c12	11.3% (inactive)	
COc1ccc(C2C=C(c3ccc(Br)cc3)Nc3nnnn32)c(OC)c1 (stereo not given)	6.25% (inactive)	
CCCCCC(=O)N1c2ccccc2C(C)(c2ccccc2)CC1(C)C (stereo not given)	-32.1% (inactive)	
Cc1c(C(=O)N(C)C)sc2c1c(=O)n(-c1ccc(Cl)c(Cl)c1)c(=O)n2CC(=O)Nc1ccc(Br)cc1F	-22.1% (inactive)	
COc1ccc(C(=O)/C=C/c2cn(CC(O)CN(CC(C)C)CC(C)C)c3ccccc23)cc1OC (stereo not given)	-33.5% (inactive)	
Cc1ccc2scc(N3CCN(c4cccc(C(F)(F)F)c4)CC3)c(=O)c2c1	5% (inactive)	
CCc1ccc(C(=O)c2c(N)c(-c3nc(-c4ccc5c(c4)OCO5)cs3)c3ccccn23)cc1	-25.3% (inactive)	
Oc1c(C(Nc2ccccn2)c2ccccc2F)ccc2cccnc12 (stereo not given)	8.56% (inactive)	
O=C(CSc1nc2ccsc2c(=O)n1-c1ccc(Br)cc1)NCc1ccccc1	-5.48% (inactive)	
CCC(=O)C1=C(c2ccc(OC)c(OC)c2)N(C(=O)CC)n2c(CC)nnc2S1	9.52% (inactive)	
CC(=O)Nc1ccc(NC(=O)Cn2nc(C(=O)Nc3ccc(C)cc3)ccc2=O)cc1	9.94% (inactive)	
COc1ccc(Cl)cc1NC(=O)CSc1nc(=O)[nH]c2c1CCC2	8.64% (inactive)	
Cc1cc(C)cc(NC(=O)c2sc3nc4n(c(=O)c3c2C)N=C(c2ccccc2)CS4)c1		20 µM (active)
CCCCn1c(SCC(=O)NCCCOC)nc2c(sc3ccccc32)c1=O	4.02% (inactive)	
O=C(CCS(=O)(=O)c1ccccc1)N(Cc1cccnc1)c1nc2c(Cl)cccc2s1	8.8% (inactive)	
Cc1ccc([C@H]2Nc3ccc(S(=O)(=O)Nc4cccc(Cl)c4C)cc3[C@H]3C=CC[C@H]32)cc1	-20.1% (inactive)	
